# An excerpt weighted towards active compounds, which were near 18% of everything screened.
# CtBP-E1A blk = inhibitors of CtBP/E1A interaction; AlphaScreen GST-E1A/His-CtBP binding, 1536-well; hits give low values; activity change, % (test concentration not listed); hit rate 0.49% among 340,000; in the data active = activity change below about -65%; inconclusive = mostly about -30% to -63%
#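 Steps: dispense buffer (Tris pH 8.0, NaCl 300 mM, TCEP 1 mM, BSA, Tween 20); add 5X protein mix (GST-E1A, His-CtBP, 125 nM each); pin 23 nL compound; 2 h at 37 °C, dark; add 5X beads (50 ug/mL); 1 h; read.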
# Six1-Eya2 inh = Six1/Eya2 interaction inhibition; AID 651725; hit rate 0.56% among 360,000; AlphaScreen GST-Six1/His-Eya2 binding, biochemical; hits give low values; activity change, % (concentration not given with the values); Q15475+O00167; in the data active = activity change below about -65%; inconclusive = mostly about -30% to -63%
#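 Homogeneous AlphaScreen proximity assay pairing GST-Six1 with His-tagged Eya2 (added as 5X mix: 250 nM and 500 nM) in 50 mM Tris pH 8.0, 300 mM NaCl, 1 mM TCEP. Glutathione donor and nickel acceptor beads; 1 h, 37 °C, dark.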
# TDP1 block = inhibitors of human tyrosyl-DNA phosphodiesterase TDP1; Q9NUW8; recombinant TDP1, AlphaScreen DNA substrate cleavage; Potency, µM (doses to about 130 µM), usual class: inhibitors; hit rate 0.28% among 350,000; also: nearly all actives have a fitted effect of over 40% in size
# Target sequence (Q9NUW8 whole entry, looked up): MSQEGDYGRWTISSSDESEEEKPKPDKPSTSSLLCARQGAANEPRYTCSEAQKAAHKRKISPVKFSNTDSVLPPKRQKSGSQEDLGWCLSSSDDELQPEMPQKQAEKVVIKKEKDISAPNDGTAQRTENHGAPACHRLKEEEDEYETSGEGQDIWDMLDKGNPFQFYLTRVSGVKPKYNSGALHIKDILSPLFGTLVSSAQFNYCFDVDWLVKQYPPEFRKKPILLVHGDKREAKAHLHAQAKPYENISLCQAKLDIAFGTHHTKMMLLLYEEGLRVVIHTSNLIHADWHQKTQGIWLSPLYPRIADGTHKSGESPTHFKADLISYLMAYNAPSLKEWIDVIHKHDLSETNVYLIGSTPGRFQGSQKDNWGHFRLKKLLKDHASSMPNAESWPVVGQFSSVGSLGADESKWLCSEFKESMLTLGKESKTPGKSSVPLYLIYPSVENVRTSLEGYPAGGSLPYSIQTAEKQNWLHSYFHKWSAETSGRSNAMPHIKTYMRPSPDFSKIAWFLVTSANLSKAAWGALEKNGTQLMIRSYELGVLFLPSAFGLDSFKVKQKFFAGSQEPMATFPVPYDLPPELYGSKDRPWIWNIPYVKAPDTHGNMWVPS
#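 Signal: AlphaScreen proximity between streptavidin donor and anti-FITC acceptor beads on intact substrate. Reaction: Tdp1 1 nM, substrate 15 nM final, 5 min RT after 15 min compound preincubation.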
# DT40 TDP1 no CPT = qHTS for Inhibitors of human tyrosyl-DNA phosphodiesterase 1 (TDP1): qHTS in cells in absence of CPT | Potency, µM (series often up to 46.2 µM), hits mostly inhibitors | hit rate 15% among 420,000 | AID 686978, 2013 | DT40 Tdp1-/- hTDP1 cells, no CPT, ATP luminescence, 48 h; also: nearly all actives have a fitted effect of over 55% in size
#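 DT40 Tdp1-/-;hTDP1 cells, no CPT (DMSO vehicle only), 400 cells/well; compounds pin-transferred; ≥48 hr, 37 °C; CellTiter-Glo 30 min RT dark, luminescence read.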
# DT40 TDP1 CPT = growth inhibition of DT40 Tdp1-/-;hTDP1 cells with camptothecin (screen for TDP1 inhibitors). chicken DT40 Tdp1-/-;hTDP1 cells + 20 nM CPT, ATP luminescence, 48 h. Potency, µM (titrated, usually from 46.2 µM), most hits filed as inhibitors. hit rate 12% among 420,000. AID 686979; also: nearly all actives have a fitted effect of over 55% in size
#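 Chicken DT40 Tdp1-/- cells stably complemented with human TDP1 were seeded at 400 cells/well in medium containing 20 nM camptothecin, exposed to pin-transferred compounds, and grown at 37 °C for at least 48 hr. Viability was read as ATP luminescence.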
# IL-1B inflam inh = blocks inflammasome-driven IL-1 beta release. THP-1 LPS/ATP IL-1B secretion, AlphaLISA, 16 h; hits give low values. activity change, % at 57.5 µM. hit rate 4.7% among 360,000. AID 743279; in the data active = activity change below about -50%; inconclusive = mostly about -30% to -49%
#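 Secreted IL-1B measured by AlphaLISA bead assay after 16 h compound exposure of THP-1 cells; compounds (final up to 57.5 uM) added 1 h before LPS (250 ng/mL) and ATP (1.25 mM) stimulation; lower signal means less secretion.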
# Numbers stand for hits; – = inactive; ? = inconclusive; · = not tested or not shown. Unless noted, calls follow the shape of the dose curve; as a rule, active = well fitted curve in the direction sought with a large enough effect; inconclusive = small, poorly fitted or top-dose-only effect, or another doubt; inactive = no such curve, though single readings can be large; an effect the other way counts as inactive or inconclusive.
SMILES,CtBP-E1A blk,Six1-Eya2 inh,TDP1 block,DT40 TDP1 no CPT,DT40 TDP1 CPT,IL-1B inflam inh
COC(=O)c1ccccc1Sc1ncnc2onc(C)c12,–,–,–,?,15µM,-103
CC(C)(C)NCCOCCOc1ccccc1-c1ccccc1,–,–,–,?,11.6µM,–
CN(C)S(=O)(=O)N1CCC(CCCC2CCN(S(=O)(=O)N(C)C)CC2)CC1,–,–,–,?,?,–
CCOC(=O)C1CCCN(S(=O)(=O)c2ccc(NC(C)=O)cc2)C1 (stereo not drawn),·,–,–,–,–,–
O=C(Nc1ccccc1)/C(=C/c1cccc(Br)c1)NC(=O)c1ccco1,–,–,–,–,–,–
COc1ccc(N2CCN(C(=O)CCCCCn3c(=O)[nH]c4ccsc4c3=O)CC2)cc1,–,–,–,16µM,?,–
CN(c1ccc(OCC(=O)OCC(=O)NC2CCCC2)cc1)S(=O)(=O)c1ccc2ccccc2c1,–,–,–,–,–,–
Cc1ccc(NC(=S)NNC(=O)c2ccccc2O)c(C)c1,–,–,–,13µM,23.1µM,–
N#Cc1c2ncn(CC(=O)c3ccc(Br)cc3)c(=O)c2c2n1CCC2,–,–,–,–,–,–
Cc1nc(NC(=O)c2c(-c3ccccc3)c(-c3ccccc3)nn(C)c2=O)sc1C,·,·,–,0.58µM,0.46µM,·
Cc1cc(=O)oc2cc(OCC(=O)NCCCN3CCCC3=O)c(Cl)cc12,–,–,–,–,–,–
CCc1ccc(-c2cn3c(n2)sc2cc(C(=O)NCCc4ccc(OC)cc4OC)ccc23)cc1,·,·,–,16µM,23µM,·
Cc1ccc(C(C)C)c(OCCNC(=O)c2ccccc2O)c1,–,–,·,25.9µM,14.6µM,-80.6
CC(=O)Nc1ccc(N=Nc2ccccc2)cc1,–,–,–,–,–,–
COC(=O)/C(C#N)=C/c1c(-c2ccccc2)nc2n1CCS2,–,–,–,?,–,–
CCC(=O)N1N=C(c2ccc(C)cc2)CC1c1ccco1 (stereo not drawn),–,–,–,13µM,20.6µM,?
CCN(CC)S(=O)(=O)c1ccc(OCCNS(C)(=O)=O)cc1,–,–,–,16.4µM,6.51µM,–
CCOC(=O)C1(Cc2cccc(F)c2)CCN(Cc2cnc(C)s2)CC1,·,–,–,23µM,26µM,–
CCNc1cc(N2CCCC2)ccc1[N+](=O)[O-],–,–,–,–,–,–
CC(C)(C)NNC(=S)Nc1cccc(C(F)(F)F)c1,–,–,·,1.2µM,3.3µM,?
COc1cc(/C=C2\SC(=Nc3ccc(O)cc3)NC2=O)cc(OC)c1O,-65,?,–,5.2µM,21µM,–
CNC(=O)c1ccc(Nc2nnc(-c3ccc(O)cc3)c3ccccc23)cc1,–,–,·,?,–,–
O=c1c2ccccc2nc2c3ccccc3c3nncn3n12,–,–,–,5.2µM,7.3µM,–
Cc1ccccc1C1CCCN(C(=O)c2cc(COc3c(F)cccc3F)on2)C1 (stereo not drawn),–,–,–,21µM,23µM,–
O=C1CC[C@H](C(=O)O)N1,·,·,–,–,–,·
SMILES,CtBP-E1A blk,Six1-Eya2 inh,TDP1 block,DT40 TDP1 no CPT,DT40 TDP1 CPT,IL-1B inflam inh
COc1ccc(-c2coc3c(C(=O)NCc4ccc(OC)c(OC)c4)cccc23)c(C)c1,–,–,·,6.5µM,8.2µM,–
Cc1ccc(N2C(=O)c3ccc(C(=O)NCCN4CCOCC4)cc3C2=O)cc1,–,–,–,–,–,–
COc1ccc(C(=O)Nc2cc(OC)c(NC(=O)Nc3ccccc3)cc2OC)cc1,–,?,·,18µM,?,–
CCOc1ccc(N/C(N)=N/c2nc(C)cc(C)n2)cc1,·,–,–,26µM,21µM,–
C[C@H]([C@H](O)c1ccccc1)N(C)C(=O)CN,–,–,·,–,–,–
COc1ccc(C2CC(c3ccc(Cl)cc3)=NN2c2ccc(S(N)(=O)=O)cc2)cc1 (stereo not drawn),–,–,–,?,?,–
Cc1ccc2nc(Cl)c3cc(C(=O)N(CCN(C)C)Cc4ccco4)sc3c2c1,–,–,–,?,–,·
COCCNc1ncnc2c1cnn2Cc1ccccc1Cl,·,–,·,18.4µM,?,–
COc1ccc(S(=O)(=O)NCC(=O)N(CC(=O)NCc2ccco2)Cc2ccccc2)cc1,–,–,–,–,–,–
Cc1nc(NC(=O)COC(=O)c2ccc(CO)cc2)c(Cl)cc1Cl,–,–,–,–,–,–
CCOc1nc(-c2ccccc2)ccc1-c1noc(-c2cccnc2)n1,–,–,·,3.7µM,–,–
C[C@H]1CN([C@@H](C)CO)S(=O)(=O)c2ccc(C3=CCCC3)cc2O[C@@H]1CN(C)C(=O)C1CCCCC1,–,–,·,–,–,-50.6
CCN(CC(=O)Nc1c(F)cccc1F)C(=O)c1ccc(COc2ccccc2)cc1,–,–,–,?,?,–
O=C1CC(c2ccccc2)Oc2ccc(Cl)cc21 (stereo not drawn),–,–,·,?,?,?

# Screening data deposited in PubChem BioAssay by National Center for Advancing Translational Sciences (NCATS).
